Calls of active or inactive are those of the source.
Tests used:
[1] = A549 cell viability effects, profiling panel, calcein-AM fluorescence, 48 h, basal (AID 1162); conditions: higher = more signal; further: test concentration not given here
[2] = adipocyte viability effects, profiling panel, cell-based, 3T3-L1 adipocytes, calcein-AM fluorescence, 48 h, basal (AID 1163); conditions: 3T3-L1 adipocytes viability, higher = more signal; further: test concentration not given here
[3] = HepG2 cell viability effects, profiling panel, calcein-AM fluorescence, 48 h, basal (AID 1164); conditions: higher = more signal; further: test concentration not given here
[4] = MM1S cell viability effects, profiling panel, calcein-AM fluorescence, 48 h, basal (AID 1165); conditions: higher = more signal;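 further: viability of MM1S multiple myeloma cells under basal unstimulated conditions; test concentration not given here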
[5] = basal RPMI8226 viability, no added stimulus, profiling panel, cell-based, calcein-AM fluorescence, 48 h, PK04 Diversity Set (AID 1166); conditions: RPMI8226 myeloma viability, higher = more signal;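 further: cells grown under basal conditions without added stimulus; test concentration not given here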
[6] = basal HepG2 mitochondrial membrane potential changes, profiling panel, cell-based, JC-1 fluorescence, 24 h, 100 nL compound (AID 1167); conditions: higher = more signal; further: test concentration not given here
[7] = basal 3T3-L1 adipocyte mitochondrial potential changes, profiling panel, cell-based, JC-1 fluorescence, 3T3-L1 adipocytes, 24 h, 100 nL compound (AID 1168); conditions: JC-1 mitochondrial fluorescence, higher = more signal, called active from +8 up or from −8 down; further: test concentration not given here
[8] = basal RPMI8226 mitochondrial membrane potential changes, profiling panel, cell-based, JC-1 fluorescence, 24 h, 100 nL compound (AID 1169); conditions: RPMI8226 myeloma, JC-1 mitochondrial potential fluorescence, higher = more signal; further: test concentration not given here
[9] = basal MM1S mitochondrial membrane potential changes, profiling panel, cell-based, JC-1 fluorescence, 24 h, 100 nL compound (AID 1170); conditions: higher = more signal; further: test concentration not given here
[10] = A549 lung cancer cell viability effects, profiling panel, resazurin fluorescence, 24 h, PK04 Diversity Set (AID 1171); conditions: higher = more signal, called active from +8 up or from −8 down; further: test concentration not given here
[11] = HepG2 liver cancer cell viability effects, profiling panel, resazurin fluorescence, 24 h, PK04 Diversity Set (AID 1172); conditions: higher = more signal; further: test concentration not given here
[12] = basal S. cerevisiae growth modulation, no modifier, primary screen, OD600, strain BY4716, 24 h, basal condition (AID 1173); conditions: OD600, 24 h, higher = more signal, called active from +8 up or from −8 down
[13] = MM1S myeloma cell viability, profiling panel, resazurin fluorescence, basal, 24 h, PK04 Diversity Set (AID 1174); conditions: higher = more signal, called active from +8 up or from −8 down;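 further: MM1S multiple myeloma cell line; test concentration not given here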
[14] = target: Dihydroorotate dehydrogenase (quinone), mitochondrial (Plasmodium falciparum (isolate 3D7)) (UniProt Q08210); experiment: PfDHODH enzyme inhibitors, primary screen, biochemical, C-terminal His tag, absorbance 600 nm (AID 1175); conditions: DCIP absorbance 600 nm, higher = more signal, called active from +8 up or from −8 down;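 further: recombinant parasite enzyme with a five histidine tag at its C terminus; test concentration not given here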
[15] = S. cerevisiae RM11-1a growth modifiers, primary screen, strain RM11-1a, OD600, basal, 24 h (AID 1177); conditions: OD600, 24 h, higher = more signal, called active from +8 up or from −8 down;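 further: cultures grown under basal conditions with no added stressor; test concentration not given here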
[16] = E. coli acrAB mutant growth effects, primary screen, E. coli filamentation inducers, strain DRC39, OD650, 24 h (AID 1178); conditions: higher = more signal, called active from +8 up or from −8 down;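 further: growth measured as culture turbidity by optical density at 650 nm; test concentration not given here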
[17] = E. coli acrAB mutant growth effects, primary screen, E. coli filamentation inducers, strain DRC39, OD650, 48 h (AID 1179);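 further: screen aims at cell division blockers that make cells filament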; conditions: E. coli DRC39 delta-acrAB growth, higher = more signal, called active from +8 up or from −8 down
[18] = RPMI8226 myeloma cell viability, profiling panel, resazurin fluorescence, basal, 24 h, PK04 Diversity Set (AID 1180); conditions: higher = more signal;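 further: RPMI8826 multiple myeloma cell line at 5000 cells per well; test concentration not given here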
[19] = target: E3 ubiquitin-protein ligase XIAP (Homo sapiens) (UniProt P98170); experiment: XIAP binders, primary screen, biophysical, small-molecule microarray, fluorescence 635 nm (AID 1181); conditions: small-molecule microarray binding, higher = more signal;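 further: score merges 667 nm emission and signal to noise over triplicate slides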
Sequence of E3 ubiquitin-protein ligase XIAP (Homo sapiens) (P98170 whole entry, looked up): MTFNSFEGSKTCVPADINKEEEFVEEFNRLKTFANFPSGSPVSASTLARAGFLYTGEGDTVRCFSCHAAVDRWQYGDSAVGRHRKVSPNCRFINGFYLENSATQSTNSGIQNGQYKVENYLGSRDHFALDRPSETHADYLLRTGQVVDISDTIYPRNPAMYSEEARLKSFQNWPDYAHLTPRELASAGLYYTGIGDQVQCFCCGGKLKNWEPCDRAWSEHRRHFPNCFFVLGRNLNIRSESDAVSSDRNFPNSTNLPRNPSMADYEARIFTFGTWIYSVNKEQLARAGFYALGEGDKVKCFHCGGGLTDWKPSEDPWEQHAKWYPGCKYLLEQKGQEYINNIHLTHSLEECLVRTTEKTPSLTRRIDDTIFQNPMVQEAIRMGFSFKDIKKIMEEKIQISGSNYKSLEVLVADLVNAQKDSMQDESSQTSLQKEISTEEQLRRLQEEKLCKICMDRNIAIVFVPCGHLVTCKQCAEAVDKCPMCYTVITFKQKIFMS

Sequence of Dihydroorotate dehydrogenase (quinone), mitochondrial (Plasmodium falciparum (isolate 3D7)) (Q08210 whole entry, looked up): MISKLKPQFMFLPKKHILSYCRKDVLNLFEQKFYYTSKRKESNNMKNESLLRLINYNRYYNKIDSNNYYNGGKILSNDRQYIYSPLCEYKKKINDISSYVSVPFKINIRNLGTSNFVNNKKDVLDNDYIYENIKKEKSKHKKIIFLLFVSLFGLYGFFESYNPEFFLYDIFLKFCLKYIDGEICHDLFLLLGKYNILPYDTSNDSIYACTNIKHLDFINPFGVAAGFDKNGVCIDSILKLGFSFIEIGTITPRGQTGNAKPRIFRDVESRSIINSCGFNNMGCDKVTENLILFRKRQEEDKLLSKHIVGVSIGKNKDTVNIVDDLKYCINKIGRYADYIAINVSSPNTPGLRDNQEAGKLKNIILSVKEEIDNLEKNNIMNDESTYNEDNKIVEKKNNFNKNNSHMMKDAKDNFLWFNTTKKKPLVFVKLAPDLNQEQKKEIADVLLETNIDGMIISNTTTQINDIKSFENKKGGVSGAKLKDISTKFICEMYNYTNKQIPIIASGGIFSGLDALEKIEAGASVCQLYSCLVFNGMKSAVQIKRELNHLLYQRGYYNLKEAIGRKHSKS

Row | SMILES | z-score [1] | z-score [2] | z-score [3] | z-score [4] | z-score [5] | z-score [6] | z-score [7] | z-score [8] | z-score [9] | z-score [10] | z-score [11] | z-score [12] | z-score [13] | composite z-score [14] | z-score [15] | z-score [16] | z-score [17] | z-score [18] | composite z-score [19]
1 | C=CCc1cccc([C@@H]2[C@@H](C)CC[C@H]3C(=O)N4[C@H](c5cccc(CC=C)c5)[C@@H](C)CC[C@H]4C(=O)N23)c1 | -0.814 | 1.29 | -0.746 | -3.58 | -3.9 | 2.17 | 0.639 (inactive) | -0.811 | -1.28 | 3.27 (inactive) | 2.52 | -1.2 (inactive) | 0.778 (inactive) | -1.76 (inactive) | 1.1 (inactive) | 0.55 (inactive) | -0.184 (inactive) | -1.11 | -0.187
2 | CO[C@H]1COC(=O)[C@H](C)NC(=O)CC=C[C@@H](C)[C@H](NS(=O)(=O)c2ccc(C)cc2)COC(=O)[C@@H](OCc2ccccc2)C=C[C@@H]1C | 0.0987 | 0.901 | 0.0331 | -0.31 | 0.102 | 1.04 | 0.315 (inactive) | -0.729 | 1.02 | 0.559 (inactive) | 0.618 | 0.156 (inactive) | 1.03 (inactive) | 0.604 (inactive) | 1.25 (inactive) | 0.292 (inactive) | 0.104 (inactive) | 0.775 | -0.0123
3 | CO[C@H]1COC(=O)[C@@H](C)COC(=O)[C@H](Cc2ccccc2)NC(=O)CC=C[C@H]1C | -0.0475 | 0.838 | 0.53 | -0.0069 | -0.602 | 0.756 | 0.906 (inactive) | 0.25 | 0.877 | 0.733 (inactive) | 0.495 | -1.05 (inactive) | 1.06 (inactive) | 0.234 (inactive) | -1.48 (inactive) | 0.586 (inactive) | 0.274 (inactive) | 0.794 | -0.0293
4 | C=CCC(OC(C)=O)[C@@H]1[C@@H](N(Cc2cc3ccccc3o2)C(=O)c2ccc(C)cc2)c2cc(OCCCO)ccc2N1C(=O)c1ccc2ccccc2n1 (stereo partly specified) | 2.73 | 0.362 | 1.54 | 0.906 | 1.09 | 2.46 | 1.5 (inactive) | 0.648 | 1.19 | 1.66 (inactive) | 1.8 | -0.934 (inactive) | 1.37 (inactive) | 0.309 (inactive) | -0.0157 (inactive) | 1.74 (inactive) | 1.42 (inactive) | 0.585 | 0.437
5 | C=C(COC)/C(=C/C[C@H](OC(C)=O)c1ccc(OCCO)cc1)c1cnc2ccccc2c1 | 0.373 | 1.18 | -0.141 | -1.53 | 1.07 | 2.07 | 1.2 (inactive) | 0.23 | 0.278 | 0.715 (inactive) | 0.807 | -0.229 (inactive) | 1.03 (inactive) | -2.82 (inactive) | 1.65 (inactive) | 1.2 (inactive) | 0.805 (inactive) | 1.03 | -0.102
6 | CO[C@H]1COC(=O)[C@H](CCSC)NC(=O)CC=C[C@@H](C)COC(=O)[C@@H](OCc2ccccc2)C=C[C@@H]1C | 0.349 | 0.507 | 0.0042 | 0.199 | -0.358 | 0.842 | 1.23 (inactive) | 0.365 | 1.34 | 0.613 (inactive) | 0.732 | 0.0539 (inactive) | 1.06 (inactive) | 0.292 (inactive) | 0.449 (inactive) | 0.607 (inactive) | 0.26 (inactive) | 0.658 | -0.12
7 | C=CCN1C(=O)[C@@]2(O[C@@H](CCn3cc([C@H](O)c4ccccc4)nn3)[C@H]([Si](C)(C)c3ccc(OC)cc3)[C@H]2C)c2cc(N3CCOC3=O)ccc21 | -0.873 | 3.06 | -1.2 | -1.81 | -1.93 | 1.09 | 1.92 (inactive) | -0.376 | 0.753 | -1.97 (inactive) | -0.555 | -1.5 (inactive) | -0.365 (inactive) | -1.47 (inactive) | -1.57 (inactive) | 1.41 (inactive) | 0.391 (inactive) | -1.24 | 0.076
8 | C=CCOC(=O)[C@@H]1[C@H]2C(=O)O[C@H](c3ccccc3)[C@H](c3ccccc3)N2[C@H](c2ccc(OCCOC(=O)[C@H]3C[C@H]4C(=O)N5CCC[C@H]5C(=O)N4[C@H]3c3ccc(O)cc3)cc2)[C@@]12C(=O)Nc1ccccc12 | 0.17 | 1.25 | -1.06 | -0.222 | -0.931 | -1.16 | 0.597 (inactive) | -0.674 | -0.393 | -0.0653 (inactive) | -0.379 | -0.117 (inactive) | 0.201 (inactive) | 0.0956 (inactive) | 0.256 (inactive) | 0.197 (inactive) | -0.148 (inactive) | 1.03 | -0.217
9 | NC(=O)NCC#Cc1ccc2c(c1)[C@]1(C(=O)N2)[C@H](C(=O)N2CCCCCCC2)[C@H]2C(=O)O[C@H](c3ccccc3)[C@H](c3ccccc3)N2[C@@H]1c1ccccc1OCCO | -0.21 | 1.36 | -0.0395 | -2.48 | -0.583 | -1.25 | 1.03 (inactive) | -0.56 | -0.693 | 1.28 (inactive) | 0.237 | -0.643 (inactive) | 1.4 (inactive) | -0.121 (inactive) | 0.827 (inactive) | 0.218 (inactive) | 0.125 (inactive) | 1.13 | 0.306

Reference: PubChem BioAssay
